Screen size: about 290,000 compounds; about 3,000 (1%) were called active. Cut-off read from the data, not from the text of the source: active = inhibition mostly above about 36% (no sharp cut-off); inactive = mostly below about 34%. What follows is part of a selection rich in actives, with near analogues and random picks from the rest.

For 106 molecules, inhibition results are on record in PubChem BioAssay AID1578 (Sanford-Burnham Center for Chemical Genomics, 2009).

This assay in a line: NOD1 signaling inhibitors, primary screen, cell-based, luminescence, uHTS (AID 1578).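 Note: HEK-293T reporter cells stimulated with the NOD1 agonist gamma-tri-DAP.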 To be noted: NOD1-driven NF-kB luciferase reporter cells, at 4 µM, hits give high values.
As for `COc1cccc(/C=C/c2n[nH]c(=O)c(C#N)c2C)c1`, the inhibition was -7.2% (inactive).
To `OC(COc1ccccc1)CN1CCC(Cc2ccccc2)CC1` (stereo unspecified) belongs -20.8% (inactive); to `O=C(CCN1C(=O)/C(=C/c2ccc3c(c2)OCO3)SC1=S)Nc1ccccc1`, -5.3% (inactive).
To `Cc1occc1C(=O)O/N=C(\N)c1ccccc1` belongs -8.7% (inactive); to `COc1ccc(-c2oc(NC(=O)CCl)c(C#N)c2-c2ccc(OC)cc2)cc1`, 71.1% (active).
To `Cc1cc(OC(=O)c2ccccc2)n(CCC#N)n1` belongs 6.7% (inactive).
On to `CCOc1ccccc1NC(=O)C(C)CC` (stereo unspecified), for which the inhibition is -23.5% (inactive).
As for `COc1ccc(-n2ncc3c(N4CCCCC4)ncnc32)cc1`, the figure is 87% (active); as for `Cn1cc2ccc([N+](=O)[O-])cc2n1`, -6.5% (inactive).
As for `Cc1nc2sc(C(N)=O)c(N)c2c(C)c1CC(=O)c1ccccc1`, the figure is 84.2% (active).
To `Cc1ccc(S(=O)(=O)Nc2cccc(C(=O)Nc3cc(C)ccn3)c2)cc1` belongs -15.9% (inactive); to `Cc1ccc(NC(=O)CCCc2nc3ccccc3s2)c(O)c1`, -33.8% (inactive); to `CCOC(=O)c1cnc2c(C)c(Cl)ccc2c1N1CCOCC1`, 14.6% (inactive).
Consider `O=C(CSc1nnnn1-c1ccccc1)Nc1ccccc1`, for which the inhibition was -15.6% (inactive).
As for `COc1ccc(OC)c(/C=N\NC(=O)c2ccc(-c3ccccc3)cc2)c1`, the figure is -32% (inactive); as for `Cc1nn(C)c(C(=O)Nc2ccc(Br)cc2F)c1Br`, 46% (inactive).
As for `COCCn1c(C)cc(/C=C2/NC(=O)N(c3ccc(Cl)cc3)C2=O)c1C`, the figure is -49.9% (inactive); as for `CCOc1ccccc1NC(=S)NC(=O)C1CC1`, 65.9% (active); as for `Cc1nn(CCC#N)c(N)c1C1(O)C(=O)Nc2c(Cl)cc(Cl)cc21` (stereo unspecified), -6.9% (inactive).
To `CC1Oc2ccccc2N(CC(=O)NCc2ccc3c(c2)OCO3)C1=O` (stereo unspecified) belongs -48.9% (inactive).
In the case of `CCOC(=O)c1c(C)[nH]c(C(=O)O)c1C`, the inhibition was 7.9% (inactive).
To `CCC(CC)=NNC(=O)c1ccccc1OCc1ccc(F)cc1` belongs -13.1% (inactive); to `CN1C(=O)/C(=C/c2cccc(Cl)c2)Sc2ccc(C(=O)NCc3cccnc3)cc21`, 4.4% (inactive); to `CNC(=O)C(=O)NCC1OCCN1S(=O)(=O)c1ccc(C)cc1` (stereo unspecified), -22.7% (inactive).
For the molecule `CN(C)CCCn1c(N)c(C#N)c2nc3ccccc3nc21`, the inhibition was 5.6% (inactive).
For the molecule `CCOc1ccc(S(=O)(=O)N2CCCC(C(=O)N3CCN(CC)CC3)C2)cc1Cl` (stereo unspecified), the inhibition was -13.6% (inactive).
As for `Cc1nc2ccccn2c1C(=O)/C=C/c1cccc([N+](=O)[O-])c1`, the figure is 101% (active).
For the molecule `Cc1nn(Cc2cccc(C(=O)Nn3cc([N+](=O)[O-])cn3)c2)c(C)c1[N+](=O)[O-]`, the inhibition is 0.9% (inactive).
As for `O=C(c1ccco1)N1CCN(c2nc(C3CC3)nc3c2nnn3Cc2ccccc2Cl)CC1`, the figure is 44.4% (active).
As for `COc1ccc(C2N3CC4(C)CN2CC(C)(C3)C4=O)cc1OC` (stereo unspecified), the figure is -7.8% (inactive); as for `O=c1[nH]nc(SCCS(=O)(=O)c2ccc(F)cc2)n1-c1ccccc1`, -11.2% (inactive).
As for `CNC(=S)N/N=C/c1cc(Br)cc(Br)c1O`, the figure is 73.9% (active).
`Cc1ccc2nc(N3CCN(S(=O)(=O)c4ccc(C)c(Cl)c4)CC3)c(C#N)cc2c1`: the inhibition was -0.6% (inactive).
As for `COc1cccc2cc(C(=O)C3=C(O)C(=O)N(CCN4CCOCC4)C3c3ccc(C(C)(C)C)cc3)oc12` (stereo unspecified), the figure is -11.6% (inactive).
As to `CC(=O)N1CCN=C1SCc1ccccc1Cl`, the inhibition was 1.2% (inactive).
To `OC(CC#CCN1CCCCC1)(c1ccccc1)c1ccccc1` belongs -4.1% (inactive); to `CC(Sc1nc(N)c2c3c(sc2n1)CSC(C)(C)C3)C(=O)Nc1ccccc1` (stereo unspecified), 66.5% (active).
Consider `CC(=O)c1cccc(NC(=O)N2CCCCCC2)c1`, for which the inhibition was -8.3% (inactive).
As for `Cc1cccc(-c2oc3ccccc3c2C#CCCO)c1`, the figure is -12.5% (inactive).
With `O=C(Nc1ccc([N+](=O)[O-])cn1)c1ccc2c(c1)OCO2`, the inhibition was -49.4% (inactive).
Regarding `CC(NC(=O)CCl)c1ccc(Cl)c(Cl)c1` (stereo unspecified), the inhibition was 93.1% (active).
As for `CC(=O)c1c(C)[n+]([O-])c2ccc3c(non3O)c12`, the figure is -20% (inactive).
As for `CC(=O)NC1CC2CCC(C1)N2Cc1ccc(C)cc1` (stereo unspecified), the figure is -106% (inactive); as for `O=C(O)c1cccc(NC(=O)c2cccc(S(=O)(=O)N3CCc4ccccc43)c2)c1`, 29.9% (inactive).
To `CCC(C)C(Nc1ncnc2scc(-c3ccccc3)c12)C(=O)O` (stereo unspecified) belongs -21% (inactive); to `Cc1nn(Cc2c(Cl)cccc2Cl)c(C)c1NC(=O)/C=C/c1cnn(C)c1C`, 99% (active); to `O=C(COC(=O)Cc1ccc(-c2ccccc2)cc1)NCc1ccc(F)cc1`, -4.2% (inactive).
Turning to `O=S(=O)(c1ccc(F)c(F)c1F)N1CCN(C(=S)NC2CC3CCC2C3)CC1` (stereo unspecified), the inhibition is -22.5% (inactive).
`Cc1cc(C)cc(C(=O)NCC(=O)NCc2ccc(S(N)(=O)=O)cc2)c1`: the inhibition was -5.1% (inactive).
Turning to `O=c1c2ccccc2ncn1-c1ccc2c(c1)OCCO2`, the inhibition is 26.3% (inactive).
To `O=C(CCNS(=O)(=O)c1c(Cl)cccc1Cl)OCC(=O)c1ccccc1` belongs 10.5% (inactive).
As for `O=C(OCCN=C1NS(=O)(=O)c2ccccc21)c1ccccc1F`, the figure is 31.5% (inactive); as for `Cc1ccc(-c2nc(CSCC(=O)NC3CCN(Cc4ccccc4)CC3)c(C)o2)cc1`, 16% (inactive).
To `Cc1ccc(NC(=S)NC(NC(=O)N(C)C)C(Cl)(Cl)Cl)cc1` (stereo unspecified) belongs -18.2% (inactive); to `CC(=O)c1c(C(C)=O)c(C)n(-c2cccc([N+](=O)[O-])c2)c1C`, -27.2% (inactive); to `O=C(CN1C(=O)NC2(CCCCCCC2)C1=O)NC1CCCc2ccccc21` (stereo unspecified), -29.3% (inactive).
For the molecule `O=C(/C=C/c1ccc(OC(F)F)cc1)Nc1cccc(S(=O)(=O)NC2=NCCCCC2)c1`, the inhibition was -43.6% (inactive).
`CN1CCN(C(c2ccc(C(F)(F)F)cc2)c2ccc3cccnc3c2O)CC1` (stereo unspecified): the inhibition was 23.8% (inactive).
As for `CCCCN(CC)S(=O)(=O)c1c(C)[nH]c(=O)[nH]c1=O`, the inhibition was -34.4% (inactive).
As for `CCc1oc2ccccc2c1C(=O)CCN1CCCCC1`, the figure is 39.5% (inactive).
As for `O=C1OCC/C1=C\c1ccc2c(c1)OCO2`, the figure is -0.1% (inactive); as for `N#CCCN(C(=O)COc1ccc(Cl)cc1Cl)c1ccccc1`, -24.1% (inactive); as for `O=[N+]([O-])c1cccc(OCC(O)CN2CCN(S(=O)(=O)c3cc(Cl)ccc3Cl)CC2)c1` (stereo unspecified), 15.6% (inactive).
For the molecule `CC1=Nc2ccccc2/C1=C\c1sc(Nc2ccc(C)cc2)nc1O`, the inhibition is 1.1% (inactive).
To `CCOC(=O)C1=C(c2ccccc2)N=C2SCC(=O)N2C1c1ccc(OCC)c(OCC)c1` (stereo unspecified) belongs -4% (inactive); to `COc1ccc(-c2csc(N3CCN(c4cc(C)nc5ccccc45)CC3)n2)cc1OC`, 54.5% (active); to `O=C1/C(=C\c2ccc3c(c2)OCO3)CCC/C1=C/c1ccc2c(c1)OCO2`, -48% (inactive).
To `CSc1ccccc1NC(=O)c1ccc(CN2CCOCC2)cc1` belongs -18.3% (inactive); to `COc1ccc(S(=O)(=O)N2CCC(NC(=O)c3cccc(F)c3)CC2)cc1`, -7.7% (inactive).
As for `COc1ccc(CCn2c(C)c(C(C)=O)c(C(C)=O)c2C)cc1OC`, the inhibition is -23.3% (inactive).
As for `N#Cc1cc([N+](=O)[O-])ccc1NCC1CCCO1` (stereo unspecified), the figure is -26.2% (inactive).
To `CCOC(=O)C1=C(N)Oc2cc(O)ccc2C1c1ccc([N+](=O)[O-])cc1` (stereo unspecified) belongs 67.7% (active).
To `CCc1ccc(C2c3[nH]c4ccccc4c3CCN2C(=O)c2cc(C)nn2C)cc1` (stereo unspecified) belongs -25.9% (inactive).
As for `CCOc1ccc(NC(=O)CN(C)c2nnnn2-c2ccccc2)cc1OCC`, the inhibition is 39% (inactive).
As for `c1coc(C2=NCCc3ccccc32)c1`, the figure is -18% (inactive); as for `O=C(O)c1ccc(/C=C(\c2nc3ccccc3[nH]2)c2nc3ccccc3s2)cc1`, 4.6% (inactive); as for `O=S(=O)(CCSc1ccccn1)c1nc2ccccc2s1`, 74.4% (inactive).
To `CCOc1ncccc1C(=O)Nc1cccc(-c2nnc3n2CCCCC3)c1` belongs -22.1% (inactive); to `CC1=C(C(=O)OCc2ccccc2)C(c2cccc(Cl)c2Cl)NC(=O)N1CCCCCC(=O)O` (stereo unspecified), 8.9% (inactive); to `N/C(=N\OC(=O)c1ccc(Cl)cc1Cl)c1ccccn1`, 51.2% (active).
As for `CC1CC(NC(=O)c2cnc3n(c2=O)CCS3)CC(C)(C)C1` (stereo unspecified), the inhibition was -9% (inactive).
As for `COc1cccc(OC)c1Nc1nc(C)nc2c1nnn2Cc1ccccc1Cl`, the inhibition is -33.1% (inactive).
As for `Cc1cccc(C)c1NC(=O)CCCSc1nnnn1C`, the figure is -22.8% (inactive); as for `Cc1ccc(C)c(OC(=O)c2ccncc2)c1`, 54.5% (active); as for `CCC(=O)Nc1ccc(Cl)c(NC(=O)c2ccccc2OC)c1`, 57.1% (active).
To `Cc1ccc2sc(N(CCCN(C)C)C(=O)CCS(=O)(=O)c3ccccc3)nc2c1C` belongs -27% (inactive); to `Cc1cccc(NCc2ccc(O)c3ncccc23)c1`, -29% (inactive); to `CCCCNC(=S)N(C)/N=C/c1ccc(F)cc1`, 100% (active).
Turning to `CC1CCN(C(=O)C(C)Sc2nc(-c3ccccc3)cc(C(F)(F)F)n2)CC1` (stereo unspecified), the inhibition was 15.1% (inactive).
To `CCOc1ccc2cc(/C=C/C(=O)c3ccco3)c(Cl)nc2c1` belongs 1.7% (inactive); to `CCN(CC)CCNC(CC(=O)Nc1ccc(Cl)cc1Cl)C(=O)O` (stereo unspecified), -7% (inactive); to `CCN(CC)CCCNc1ncnc2ccccc12`, -25.6% (inactive).
With `COc1cccc(C(=O)Nc2ccc(Cl)c(C(F)(F)F)c2)c1`, the inhibition is -30.7% (inactive).
As for `O=C1N/C(=N/c2ccccn2)SC1Cc1ccccc1` (stereo unspecified), the figure is -21% (inactive); as for `O=C(N/N=C/c1ccncc1)c1cc2ccccc2cc1O`, 11.3% (inactive); as for `COc1cc(OC)cc(C(=O)OCCCOC(=O)c2cc(OC)cc(OC)c2)c1`, -7.2% (inactive).
To `COc1ccccc1-c1noc(-c2cc(OC)c(OC)c(OC)c2)n1` belongs -24% (inactive); to `O=C1c2ccccc2C(=O)c2c1cccc2-n1nnc2ccccc21`, 3.1% (inactive); to `CCOC(=O)c1sc2ccccc2c1OC(=O)c1ccccc1OC`, 46.4% (inactive).
As for `Cc1ccc(-c2csc(N3CCN(CCCn4c(C(F)(F)F)nc5ccccc54)CC3)n2)cc1`, the figure is -23% (inactive); as for `CCc1ccc(-c2csc(NC(=O)C3=NN(c4ccccc4)C(=O)CC3)n2)cc1`, 51.4% (inactive).
On to `N#C/C(=C(/O)c1ccc([N+](=O)[O-])s1)c1nc2ccccc2[nH]1`, for which the inhibition is 71.6% (active).
Turning to `CC(=O)N(c1ccc(Cl)cc1)c1cn(C(C)=O)c2ccccc12`, the inhibition was -16.5% (inactive).
As for `O=C1c2ccccc2-c2onc3c(Oc4ccccc4)cc(O)c1c23`, the figure is -15.3% (inactive); as for `COc1ccc(/C=C(\C#N)c2nc3ccccc3[nH]2)cc1O`, 12% (inactive); as for `Cc1ccc(OCC(=O)Nc2ccc(NC(=O)c3ccccc3)cc2)cc1C`, -12.6% (inactive).
